This is an account of results in paper PMC7862700, “An all-to-all approach to the identification of sequence-specific readers for epigenetic DNA modifications on cytosine”.

What all share (assay): DAPPL (digital affinity profiling via proximity ligation, sequencing); 10 mM Tris-HCl pH 7.5, 50 mM NaCl, 1 mM DTT, 4% glycerol, room temperature, 30 min; GST-TFs on glutathione beads, 16-mer random dsDNA library, 0.1% formaldehyde crosslink after washing; high values mean tight binding
Common to all, as to conditions: protein: recombinant; tags: N-terminal GST; dsDNA, one strand shown

For one assay, the target named is T1, FLI1 (Homo sapiens, UniProt Q01543 1-452).
T1 sequence: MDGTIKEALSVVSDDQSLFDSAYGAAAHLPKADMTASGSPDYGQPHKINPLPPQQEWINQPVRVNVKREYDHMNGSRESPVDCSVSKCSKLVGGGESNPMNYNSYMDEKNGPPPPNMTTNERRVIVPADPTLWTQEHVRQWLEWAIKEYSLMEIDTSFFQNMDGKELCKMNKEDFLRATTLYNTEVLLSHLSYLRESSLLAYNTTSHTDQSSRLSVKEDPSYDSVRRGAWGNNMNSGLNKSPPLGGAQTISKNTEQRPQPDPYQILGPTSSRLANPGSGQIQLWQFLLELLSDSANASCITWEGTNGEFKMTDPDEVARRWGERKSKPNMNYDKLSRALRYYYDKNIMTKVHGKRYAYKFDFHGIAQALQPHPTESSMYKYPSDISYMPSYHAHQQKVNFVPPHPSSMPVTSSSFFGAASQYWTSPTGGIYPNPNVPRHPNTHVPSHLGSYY
In a few lines:
(§1)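 Binding signal is each hexamer's read frequency for a factor divided by its frequency in the tag-only sample. The factors were GST-fused human transcription factors from yeast, captured on glutathione beads, DNA-barcoded and pooled with that sample. Pools were incubated with 200 nmole of a random double-stranded 16-mer DNA library in Tris/NaCl/DTT/glycerol buffer at room temperature for 30 min, then washed, crosslinked with 0.1% formaldehyde, proximity-ligated with BsaI/T4 ligase (1 h, 37 °C), PCR-amplified and sequenced on an Illumina NextSeq500.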

A further assay concerns the target T2, ELK1 (Homo sapiens, UniProt P19419 1-428).
T2 sequence: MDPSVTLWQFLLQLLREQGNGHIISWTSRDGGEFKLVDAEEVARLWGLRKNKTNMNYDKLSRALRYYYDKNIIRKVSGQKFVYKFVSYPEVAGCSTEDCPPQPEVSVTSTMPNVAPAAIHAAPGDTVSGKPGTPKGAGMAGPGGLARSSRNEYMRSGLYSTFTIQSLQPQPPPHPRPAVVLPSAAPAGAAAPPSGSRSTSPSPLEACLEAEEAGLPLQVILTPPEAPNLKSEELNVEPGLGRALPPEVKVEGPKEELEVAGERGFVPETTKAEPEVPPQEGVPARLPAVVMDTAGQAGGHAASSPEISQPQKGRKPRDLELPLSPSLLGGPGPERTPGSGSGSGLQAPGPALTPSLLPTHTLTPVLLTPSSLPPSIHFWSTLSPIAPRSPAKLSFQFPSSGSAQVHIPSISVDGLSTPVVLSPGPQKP
The essentials: as §1

In another assay the target is T3, GABPA (Homo sapiens, UniProt Q06546 1-454).
T3 sequence: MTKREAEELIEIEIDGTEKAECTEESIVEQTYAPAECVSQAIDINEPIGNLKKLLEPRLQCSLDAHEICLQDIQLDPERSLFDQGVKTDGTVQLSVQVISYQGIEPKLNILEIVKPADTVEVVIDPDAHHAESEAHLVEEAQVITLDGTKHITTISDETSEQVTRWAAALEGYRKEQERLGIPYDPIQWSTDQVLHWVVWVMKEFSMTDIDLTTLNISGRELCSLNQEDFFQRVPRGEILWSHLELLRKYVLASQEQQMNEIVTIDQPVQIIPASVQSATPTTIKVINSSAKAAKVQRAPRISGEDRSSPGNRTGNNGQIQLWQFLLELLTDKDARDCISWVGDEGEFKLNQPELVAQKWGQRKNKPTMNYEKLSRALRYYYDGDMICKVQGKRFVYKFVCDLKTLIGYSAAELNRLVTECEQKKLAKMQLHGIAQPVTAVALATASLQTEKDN
In a few lines:
as §1

The target of the next assay is T4, ERG (Homo sapiens, UniProt P11308 1-479).
T4 sequence: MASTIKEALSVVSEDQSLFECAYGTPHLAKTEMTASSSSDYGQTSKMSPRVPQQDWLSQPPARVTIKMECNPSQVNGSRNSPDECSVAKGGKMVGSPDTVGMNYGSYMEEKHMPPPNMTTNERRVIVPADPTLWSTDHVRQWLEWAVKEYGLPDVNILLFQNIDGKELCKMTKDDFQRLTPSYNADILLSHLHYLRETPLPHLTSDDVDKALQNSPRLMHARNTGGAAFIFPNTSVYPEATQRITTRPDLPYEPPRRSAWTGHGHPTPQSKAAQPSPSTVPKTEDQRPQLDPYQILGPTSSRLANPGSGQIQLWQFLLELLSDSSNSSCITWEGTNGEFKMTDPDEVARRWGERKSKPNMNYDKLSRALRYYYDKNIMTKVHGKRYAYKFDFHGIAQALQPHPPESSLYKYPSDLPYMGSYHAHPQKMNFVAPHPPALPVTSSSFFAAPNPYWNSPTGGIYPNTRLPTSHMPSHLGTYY
In a few lines:
as §1

Another assay concerns the target ELF1 (Homo sapiens, UniProt P32519 1-619). In a few lines: as §1
In the next assay the target is T5, EHF (Homo sapiens, UniProt Q9NZC4 1-300).
T5 sequence: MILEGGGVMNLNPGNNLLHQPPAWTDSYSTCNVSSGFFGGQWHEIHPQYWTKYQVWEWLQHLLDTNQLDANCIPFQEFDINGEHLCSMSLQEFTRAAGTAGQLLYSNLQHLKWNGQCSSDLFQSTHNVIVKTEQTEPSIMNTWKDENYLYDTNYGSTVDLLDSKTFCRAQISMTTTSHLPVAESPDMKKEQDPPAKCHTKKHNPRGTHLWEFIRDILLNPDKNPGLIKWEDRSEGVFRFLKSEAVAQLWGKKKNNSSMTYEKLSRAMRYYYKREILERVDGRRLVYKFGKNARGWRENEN
The essentials:
as §1

For the next assay, the target named is SPI1 (Homo sapiens, UniProt P17947 1-270). The essentials: as §1
Another assay addresses SPIB (Homo sapiens, UniProt Q01892 1-262). In a few lines: as §1
The target in the next assay is T6, ELK3 (Homo sapiens, UniProt P41970 1-407).
T6 sequence: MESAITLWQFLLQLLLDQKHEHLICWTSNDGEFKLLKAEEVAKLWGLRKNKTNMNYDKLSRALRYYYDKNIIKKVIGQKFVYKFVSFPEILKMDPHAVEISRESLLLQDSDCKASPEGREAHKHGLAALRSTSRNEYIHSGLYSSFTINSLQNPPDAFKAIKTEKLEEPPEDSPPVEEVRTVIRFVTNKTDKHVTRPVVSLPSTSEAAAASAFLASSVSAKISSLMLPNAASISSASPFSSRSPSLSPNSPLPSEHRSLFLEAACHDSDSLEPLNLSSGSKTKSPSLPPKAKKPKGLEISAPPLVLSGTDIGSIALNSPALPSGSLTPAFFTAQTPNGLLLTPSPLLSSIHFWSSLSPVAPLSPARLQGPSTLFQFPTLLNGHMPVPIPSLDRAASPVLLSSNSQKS
In a few lines:
as §1

Sequence of SPIB (Q01892 whole entry): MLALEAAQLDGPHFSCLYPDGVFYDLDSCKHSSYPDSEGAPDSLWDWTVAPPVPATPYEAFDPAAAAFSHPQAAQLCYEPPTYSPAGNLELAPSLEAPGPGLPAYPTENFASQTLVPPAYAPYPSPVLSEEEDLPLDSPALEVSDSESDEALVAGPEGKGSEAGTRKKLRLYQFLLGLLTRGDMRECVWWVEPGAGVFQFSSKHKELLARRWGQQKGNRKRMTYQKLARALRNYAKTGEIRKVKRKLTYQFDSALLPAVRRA
Sequence of ELF1 (P32519 whole entry): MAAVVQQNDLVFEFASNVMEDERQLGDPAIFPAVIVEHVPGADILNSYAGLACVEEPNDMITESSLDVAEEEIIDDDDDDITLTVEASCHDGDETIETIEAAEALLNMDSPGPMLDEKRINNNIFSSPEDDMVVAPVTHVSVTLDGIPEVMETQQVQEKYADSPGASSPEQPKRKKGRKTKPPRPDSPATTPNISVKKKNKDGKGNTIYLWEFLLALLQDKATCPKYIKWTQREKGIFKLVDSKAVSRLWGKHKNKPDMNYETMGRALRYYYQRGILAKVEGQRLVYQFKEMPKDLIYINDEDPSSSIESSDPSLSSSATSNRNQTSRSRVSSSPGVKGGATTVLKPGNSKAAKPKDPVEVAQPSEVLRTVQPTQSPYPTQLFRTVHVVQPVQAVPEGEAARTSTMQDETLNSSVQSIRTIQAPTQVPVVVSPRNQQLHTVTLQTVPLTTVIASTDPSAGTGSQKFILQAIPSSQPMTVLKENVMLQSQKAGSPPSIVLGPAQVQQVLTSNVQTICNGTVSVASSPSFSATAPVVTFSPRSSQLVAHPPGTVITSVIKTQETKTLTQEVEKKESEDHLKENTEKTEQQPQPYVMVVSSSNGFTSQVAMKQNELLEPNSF

On to ATGTTA, for which the binding signal with FLI1 was 1.24 fold enrichment (6-mer frequency, TF over GST control); with ELK1, 1.25 fold enrichment (6-mer frequency, TF over GST control); with GABPA, 1.26 fold enrichment (6-mer frequency, TF over GST control); with ERG, 1.22 fold enrichment (6-mer frequency, TF over GST control); in the assay with ELF1, 1.22 fold enrichment (6-mer frequency, TF over GST control); with EHF it was 1.23 fold enrichment (6-mer frequency, TF over GST control). The binding signal with SPI1 was 1.13 fold enrichment (6-mer frequency, TF over GST control); with SPIB, 1.17 fold enrichment (6-mer frequency, TF over GST control); with ELK3, 1.15 fold enrichment (6-mer frequency, TF over GST control).
As to TTCGGT, the binding signal was 1.06 fold enrichment (6-mer frequency, TF over GST control) with FLI1; 1.09 fold enrichment (6-mer frequency, TF over GST control) with ELK1; 1.13 fold enrichment (6-mer frequency, TF over GST control) in the assay with GABPA; 1.1 fold enrichment (6-mer frequency, TF over GST control) with ERG; 1.14 fold enrichment (6-mer frequency, TF over GST control) in the assay with ELF1; 1.23 fold enrichment (6-mer frequency, TF over GST control) with EHF. In addition, the binding signal with SPI1 was 1.2 fold enrichment (6-mer frequency, TF over GST control); in the assay with SPIB, 1.16 fold enrichment (6-mer frequency, TF over GST control); in the assay with ELK3, 1.22 fold enrichment (6-mer frequency, TF over GST control).
As to TTCTAG, the binding signal was 1.27 fold enrichment (6-mer frequency, TF over GST control) with FLI1; 1.26 fold enrichment (6-mer frequency, TF over GST control) with ELK1; 1.38 fold enrichment (6-mer frequency, TF over GST control) with GABPA; 1.33 fold enrichment (6-mer frequency, TF over GST control) in the assay with ERG; 1.25 fold enrichment (6-mer frequency, TF over GST control) with ELF1; 1.2 fold enrichment (6-mer frequency, TF over GST control) with EHF. Also, the binding signal with SPI1 was 1.2 fold enrichment (6-mer frequency, TF over GST control); with SPIB, 1.14 fold enrichment (6-mer frequency, TF over GST control); with ELK3, 1.3 fold enrichment (6-mer frequency, TF over GST control).
GCTTTC: the binding signal was 1.27 fold enrichment (6-mer frequency, TF over GST control) with FLI1; 1.22 fold enrichment (6-mer frequency, TF over GST control) with ELK1; 1.3 fold enrichment (6-mer frequency, TF over GST control) in the assay with GABPA; 1.28 fold enrichment (6-mer frequency, TF over GST control) with ERG; 1.32 fold enrichment (6-mer frequency, TF over GST control) with ELF1; 1.34 fold enrichment (6-mer frequency, TF over GST control) in the assay with EHF. For the same sequence, the binding signal with SPI1 is 1.28 fold enrichment (6-mer frequency, TF over GST control); with SPIB, 1.27 fold enrichment (6-mer frequency, TF over GST control); in the assay with ELK3, 1.38 fold enrichment (6-mer frequency, TF over GST control).
As for GCTGAT, the binding signal was 1.11 fold enrichment (6-mer frequency, TF over GST control) with FLI1; 1.1 fold enrichment (6-mer frequency, TF over GST control) with ELK1; 1.18 fold enrichment (6-mer frequency, TF over GST control) in the assay with GABPA; 1.1 fold enrichment (6-mer frequency, TF over GST control) with ERG; 1.22 fold enrichment (6-mer frequency, TF over GST control) in the assay with ELF1; 1.33 fold enrichment (6-mer frequency, TF over GST control) with EHF. In addition, the binding signal was 1.08 fold enrichment (6-mer frequency, TF over GST control) with SPI1; 1.11 fold enrichment (6-mer frequency, TF over GST control) with SPIB; 1.33 fold enrichment (6-mer frequency, TF over GST control) with ELK3.
In the case of GCTTGC, the binding signal is 1.41 fold enrichment (6-mer frequency, TF over GST control) with FLI1; 1.28 fold enrichment (6-mer frequency, TF over GST control) with ELK1; 1.21 fold enrichment (6-mer frequency, TF over GST control) with GABPA; 1.14 fold enrichment (6-mer frequency, TF over GST control) with ERG; 1.25 fold enrichment (6-mer frequency, TF over GST control) with ELF1; 1.28 fold enrichment (6-mer frequency, TF over GST control) with EHF. Also, the binding signal was 1.18 fold enrichment (6-mer frequency, TF over GST control) with SPI1; 1.24 fold enrichment (6-mer frequency, TF over GST control) in the assay with SPIB; 1.3 fold enrichment (6-mer frequency, TF over GST control) with ELK3.
As to CAATTT, the binding signal with FLI1 is 1.26 fold enrichment (6-mer frequency, TF over GST control); with ELK1 it was 1.35 fold enrichment (6-mer frequency, TF over GST control); with GABPA it was 1.37 fold enrichment (6-mer frequency, TF over GST control); with ERG, 1.43 fold enrichment (6-mer frequency, TF over GST control); with ELF1 it was 1.29 fold enrichment (6-mer frequency, TF over GST control); with EHF, 1.28 fold enrichment (6-mer frequency, TF over GST control). The binding signal in the assay with SPI1 was 1.32 fold enrichment (6-mer frequency, TF over GST control); in the assay with SPIB, 1.43 fold enrichment (6-mer frequency, TF over GST control); with ELK3 it was 1.12 fold enrichment (6-mer frequency, TF over GST control).
In the case of ATCTTA, the binding signal with FLI1 was 1.15 fold enrichment (6-mer frequency, TF over GST control); in the assay with ELK1 it was 1.07 fold enrichment (6-mer frequency, TF over GST control); in the assay with GABPA, 1.1 fold enrichment (6-mer frequency, TF over GST control); in the assay with ERG, 1.09 fold enrichment (6-mer frequency, TF over GST control); in the assay with ELF1 it was 1.15 fold enrichment (6-mer frequency, TF over GST control); in the assay with EHF, 1.04 fold enrichment (6-mer frequency, TF over GST control). For the same sequence, the binding signal in the assay with SPI1 is 1.01 fold enrichment (6-mer frequency, TF over GST control); with SPIB it was 1.03 fold enrichment (6-mer frequency, TF over GST control); with ELK3 it was 1.11 fold enrichment (6-mer frequency, TF over GST control).
